DT40 TDP1 CPT – qHTS for Inhibitors of human tyrosyl-DNA phosphodiesterase 1 (TDP1): qHTS in cells in presence of CPT | 12% of 420,000 active | chicken DT40 Tdp1-/-;hTDP1 cells + 20 nM CPT, ATP luminescence, 48 h | Potency, µM (series often up to 46.2 µM), actives largely listed as inhibitors | AID 686979, 2013; further: nearly all actives have a fitted effect of over 55% in size
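Chicken DT40 Tdp1-/- cells complemented with human TDP1, 400 cells/well, exposed to compounds plus 20 nM camptothecin for at least 48 h at 37 C; viability read as ATP content by CellTiter-Glo luminescence.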
HT1080 IDH1KD tx – qHTS for induction of synthetic lethality in tumor cells producing 2HG: qHTS for the HT-1080-IDH1KD cell line. HT-1080 IDH1 knockdown viability, ATP luminescence, 48 h. Potency, µM (doses to about 46.1 µM), hits mostly cytotoxic. 2% of 360,000 active. AID 686971, 2013
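After a 2 h attachment period, IDH1KD HT-1080 cells took pin-transferred compound for 48 h at 37 °C; ATP-based luminescence after 10 min room-temperature reagent incubation reported viability.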
HT1080NT lethal – qHTS for induction of synthetic lethality in tumor cells producing 2HG: qHTS for the HT-1080-NT fibrosarcoma cell line | HT-1080-NT fibrosarcoma viability, CellTiter-Glo ATP luminescence, 48 h | AID 686970, 2013 | 1.6% of 360,000 active | Potency, µM (top dose mostly 46.1 µM), most hits filed as cytotoxic;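 further: NT is the 2HG producing partner of a matched IDH1 knockdown line; nearly all actives have a fitted effect of over 55% in size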
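Toxicity toward the 2HG-producing NT line was scored as %Activity, normalised to DMSO and no-cell wells, from CellTiter-Glo luminescence after 48 hours' treatment.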
DT40 TDP1 no CPT – qHTS for Inhibitors of human tyrosyl-DNA phosphodiesterase 1 (TDP1): qHTS in cells in absence of CPT | DT40 Tdp1-/- hTDP1 cells, no CPT, ATP luminescence, 48 h | Potency, µM (highest dose often 46.2 µM), usual class: inhibitors | 15% of 420,000 active; further: nearly all actives have a fitted effect of over 55% in size
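DT40 Tdp1-/-;hTDP1 cells, no CPT (DMSO vehicle only), 400 cells/well; compounds pin-transferred; ≥48 hr, 37 °C; CellTiter-Glo 30 min RT dark, luminescence read.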
IL1B secr inh – qHTS for Inhibitors of Inflammasome Signaling: IL-1-beta AlphaLISA Primary Screen | THP-1 LPS/ATP IL-1B secretion, AlphaLISA, 16 h; stronger effect = lower value | activity change, % at 57.5 µM | 4.7% of 360,000 active; in the data active means activity change below about -50%; inconclusive means mostly about -30% to -49%
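Secreted IL-1B measured by AlphaLISA bead assay after 16 h compound exposure of THP-1 cells; compounds (final up to 57.5 uM) added 1 h before LPS (250 ng/mL) and ATP (1.25 mM) stimulation; lower signal means less secretion.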
Large screens that a line does not name were inactive. An excerpt weighted towards active compounds, which were near 19% of everything screened. Unless noted, the call rests on the fitted dose curve; in most records, active means well fitted curve in the direction sought with a large enough effect; inconclusive means small, poorly fitted or top-dose-only effect, or another doubt; inactive means no such curve, though single readings can be large; an effect the other way counts as inactive or inconclusive.

Cc1ccc2[nH]cc(/C=C/c3cc[n+](C)cc3)c2c1	DT40 TDP1 CPT 4.1µM, HT1080 IDH1KD tx inconclusive, HT1080NT lethal inconclusive, DT40 TDP1 no CPT 2.6µM
Cc1cc(C)cc(N2C(=O)CSC23C(=O)N(CC(N)=O)c2ccccc23)c1 (stereo unspecified)	none (no result: HT1080 IDH1KD tx, HT1080NT lethal, IL1B secr inh)
COc1ccc(CCNC(=O)CSc2cn(CCNC(=O)c3ccc(OC)c(OC)c3)c3ccccc23)cc1OC	DT40 TDP1 CPT inconclusive, DT40 TDP1 no CPT 23µM (no result: HT1080 IDH1KD tx, HT1080NT lethal, IL1B secr inh)
c1ccc(COc2ccccc2CNc2nn[nH]n2)cc1	none
Cc1cc(C)cc(NC(=O)C(Nc2ccccc2)c2ccccc2)c1 (stereo unspecified)	DT40 TDP1 CPT 18µM
O=C(NNC(=O)c1cccnc1SCc1cccc([N+](=O)[O-])c1)c1ccc(F)cc1	DT40 TDP1 CPT 23µM, DT40 TDP1 no CPT 12µM
COc1ccc(C(C(=O)NC(C)(C)C)n2c(-c3ccc(=O)[nH]c3)nc3ccccc32)cc1 (stereo unspecified)	DT40 TDP1 CPT 9.2µM, HT1080 IDH1KD tx 8.2µM, HT1080NT lethal 13µM, DT40 TDP1 no CPT 8.2µM
CC(=O)c1ccc(NC(=O)Cn2cnc3nc4c(cc3c2=O)CC(C)CC4)cc1 (stereo unspecified)	none (no result: HT1080 IDH1KD tx, HT1080NT lethal, IL1B secr inh)
COc1cccc(-c2nc(CS(=O)(=O)CC(=O)NCc3ccc4c(c3)OCO4)c(C)o2)c1	DT40 TDP1 CPT inconclusive
CC1=C(C(=O)Nc2ccc(C)cc2C)C(c2ccccc2F)n2nc(SCC(=O)c3ccc(C)cc3)nc2N1 (stereo unspecified)	DT40 TDP1 CPT 18.4µM, DT40 TDP1 no CPT 14.6µM (no result: HT1080 IDH1KD tx, HT1080NT lethal, IL1B secr inh)
COc1ccc2c(c1)c(/C=C/c1cc[n+](C)cc1)cn2C	DT40 TDP1 CPT 4.6µM, DT40 TDP1 no CPT 4.6µM
CCN1CCC(N(Cc2ccc3c(c2)OCO3)C(=O)Nc2cc(F)ccc2F)CC1	DT40 TDP1 no CPT inconclusive (no result: HT1080 IDH1KD tx, HT1080NT lethal, IL1B secr inh)
COc1ccc(CC(=O)O/N=C(\N)Cc2cccc3ccccc23)cc1OC	DT40 TDP1 CPT inconclusive, DT40 TDP1 no CPT inconclusive
CCCCC1=CC2=C(c3ccco3)C(=O)C(C)(OC(=O)c3ccc(OC)cc3)C(=O)C2=CN1c1ccccc1 (stereo unspecified)	DT40 TDP1 CPT 23.1µM, DT40 TDP1 no CPT inconclusive
O=C1C=C(c2cccc3c2oc2ccccc23)C[C@@H](c2ccc(F)cc2)C1	DT40 TDP1 CPT inconclusive, DT40 TDP1 no CPT inconclusive
CCN(C(=O)CCc1ccccc1)C1CCCCC1	DT40 TDP1 CPT inconclusive, DT40 TDP1 no CPT inconclusive
O=C(Cc1cccs1)NC1CC(=O)N(c2cccc(F)c2)C1 (stereo unspecified)	none (no result: HT1080 IDH1KD tx, HT1080NT lethal, IL1B secr inh)
Cc1cccc(C)c1NC(=O)C1C(c2ccc3c(c2)OCO3)=Nc2ccccc2N1C(=O)c1ccccc1 (stereo unspecified)	DT40 TDP1 CPT 5.2µM, DT40 TDP1 no CPT 1.5µM
COc1ccc(Cn2c(C(C)C)nc3sc4ccccc4c(=O)c3c2=O)cc1	DT40 TDP1 CPT inconclusive, DT40 TDP1 no CPT 11.6µM, IL1B secr inh inconclusive
Cc1nc(-c2ccccc2OC(F)(F)F)[nH]c(=O)c1Cl	none
COc1ccc(-c2coc(CCC(=O)N3CCN(c4cc(C)ccc4C)CC3)n2)cc1	DT40 TDP1 CPT inconclusive, DT40 TDP1 no CPT inconclusive
COc1cc(/C=N/NC(=O)c2cccs2)ccc1OCc1ccccc1	none
O=C(Cc1n[nH]c(=O)c2ccccc12)NCc1ccccc1	DT40 TDP1 CPT inconclusive
COc1ccc2cc3cc(C(=O)NCC4COc5ccccc5O4)oc3nc2c1 (stereo unspecified)	DT40 TDP1 CPT inconclusive, HT1080 IDH1KD tx inconclusive, HT1080NT lethal inconclusive, DT40 TDP1 no CPT 16.4µM
Clc1ccc(C(c2nnnn2CCc2ccccc2)N2CCSCC2)cc1 (stereo unspecified)	DT40 TDP1 CPT inconclusive, DT40 TDP1 no CPT inconclusive, IL1B secr inh inconclusive
COCCn1c(C(C)C)nc2sc3ccccc3c(=O)c2c1=O	none
CCOC(=O)c1cc(-c2ccc(C)cc2)n(CCC(=O)Nc2ccc(OC)c(OC)c2)c1C	DT40 TDP1 CPT inconclusive, DT40 TDP1 no CPT 18.4µM (no result: HT1080 IDH1KD tx, HT1080NT lethal, IL1B secr inh)
O=C(CC1(O)C(=O)N(Cc2cccc3ccccc23)c2ccccc21)c1cccnc1 (stereo unspecified)	DT40 TDP1 CPT 0.92µM, HT1080 IDH1KD tx 10µM, HT1080NT lethal inconclusive, DT40 TDP1 no CPT 0.82µM
CCC1CN(C(=O)N2CCC(C(=O)NCCC3=CCCCC3)CC2)c2cc(C)ccc2O1 (stereo unspecified)	DT40 TDP1 CPT 14.6µM, DT40 TDP1 no CPT 14.6µM (no result: HT1080 IDH1KD tx, HT1080NT lethal, IL1B secr inh)
CNc1[nH]c(=O)[nH]c(=O)c1N=Nc1cc(Cl)ccc1Cl	none
CC(NC(=O)Nc1cccc([N+](=O)[O-])c1)(C(F)(F)F)C(F)(F)F	DT40 TDP1 CPT 3.66µM, HT1080 IDH1KD tx 16.4µM, HT1080NT lethal inconclusive, DT40 TDP1 no CPT inconclusive
COc1ccc(CNC(=O)C2CCN(S(=O)(=O)c3cccc4nsnc34)CC2)cc1	DT40 TDP1 no CPT inconclusive
CCOc1ccccc1NC(=S)Nc1ncccc1C	DT40 TDP1 CPT inconclusive, HT1080 IDH1KD tx inconclusive, HT1080NT lethal inconclusive, DT40 TDP1 no CPT 29µM
CC(C)[C@H](NC(=O)N1CCn2c1nc1ccccc12)C(=O)NCc1ccccc1Cl	DT40 TDP1 CPT inconclusive, DT40 TDP1 no CPT inconclusive
CC1CCCCN1c1ncnc2ccccc12 (stereo unspecified)	DT40 TDP1 CPT 23µM, HT1080NT lethal 18µM, DT40 TDP1 no CPT 10µM
CN(C)C(CNC(=O)CN1C(=O)NC2(CCc3ccccc32)C1=O)c1ccco1 (stereo unspecified)	none
Cc1csc2nc(O)c(C(=O)NCC3CCCO3)c(=O)n12 (stereo unspecified)	none
CC(=O)OCC(=O)[C@@]12N=C(C)O[C@@H]1C[C@H]1[C@@H]3CCC4=CC(=O)C=C[C@]4(C)[C@H]3[C@@H](O)C[C@@]12C	none (no result: HT1080 IDH1KD tx, HT1080NT lethal, IL1B secr inh)
Cc1cc(C)cc(NC(=O)Cn2cc(C(=O)c3ccccc3)c(=O)c3ccc(C)nc32)c1	none (no result: HT1080 IDH1KD tx, HT1080NT lethal, IL1B secr inh)
COC(=O)c1ccc(-n2c(C)cc(C(=O)CSc3cccc[n+]3[O-])c2C)cc1	DT40 TDP1 no CPT inconclusive
